Structures are written as SMILES. Results filed as inconclusive are left out. Activity calls are given as the source filed them. How the source made its calls: active means hit-call score of the fitted dose curve at least 0.9, where 1 is the maximum; inconclusive means response in the unintended direction; inactive means score below 0.9.

In the experiment the target is human Protein Kinase C, zeta (PKCz), PRKCZ (gene 5590) (UniProt Q05513). The experiment is described as follows: NVS_ENZ_hPKCz: NovaScreen (NVS) Enzymatic Assay for human Protein Kinase C, zeta (PKCz). On the procedure: NVS_ENZ_hPKCz is a biochemical, single-readout assay that uses extracted gene-proteins in a cell-free assay. Measurements were taken 1 hour after chemical dosing in a 384-well plate.NVS_ENZ_hPKCz is one of one assay component(s) measured or calculated from the NVS_ENZ_hPKCz assay. It is designed to make measurements of enzyme activity, a form of enzyme reporter, as detected with fluorescence intensity signals by Fluorescence and electrophoretic mobility shift technology.Data from the assay component NVS_ENZ_hPKCz was analyzed into 1 assay endpoint. This assay endpoint, NVS_ENZ_hPKCz, was analyzed in the positive analysis fitting direction relative to DMSO as the negative control and baseline of activity. Using a type of enzyme reporter, loss-of-signal activity can be used to understand changes in the enzymatic activity as they relate to the gene PRKCZ. Furthermore, this assay endpoint can be referred to as a primary readout, because this assay has produced multiple assay endpoints where this one serves a enzymatic activity function. To generalize the intended target to other relatable targets, this assay endpoint is annotated to the kinase intended target family, where the subfamily is serine/threonine kinase.
Chain of human Protein Kinase C, zeta (PKCz), PRKCZ (gene 5590) (Q05513 whole entry, looked up): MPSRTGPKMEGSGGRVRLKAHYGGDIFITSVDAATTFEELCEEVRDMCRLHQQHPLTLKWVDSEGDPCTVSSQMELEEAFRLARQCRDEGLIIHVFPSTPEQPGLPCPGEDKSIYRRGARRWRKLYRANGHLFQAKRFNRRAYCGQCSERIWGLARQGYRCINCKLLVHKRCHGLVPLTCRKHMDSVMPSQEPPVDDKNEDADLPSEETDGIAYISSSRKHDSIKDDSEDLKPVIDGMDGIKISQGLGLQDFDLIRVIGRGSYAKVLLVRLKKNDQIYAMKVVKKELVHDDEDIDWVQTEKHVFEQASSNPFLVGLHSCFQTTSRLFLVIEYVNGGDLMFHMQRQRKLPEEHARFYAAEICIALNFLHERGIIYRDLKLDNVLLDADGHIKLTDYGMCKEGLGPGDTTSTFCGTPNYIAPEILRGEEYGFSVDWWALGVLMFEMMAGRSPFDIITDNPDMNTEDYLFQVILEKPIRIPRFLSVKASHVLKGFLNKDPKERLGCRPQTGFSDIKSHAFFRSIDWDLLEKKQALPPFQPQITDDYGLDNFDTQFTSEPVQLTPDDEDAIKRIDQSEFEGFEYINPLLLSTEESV
Binding assays used specific radioligands (tritiated, iodinated) with non-radioactive competitive displacement ligands in agonist or antagonist protocols (as indicated) and various reference compounds and inhibitors to titrate specific binding to receptors and transporters. Most enzyme assays (CYPs, kinases, phosphatases, proteases, HDACs) used recombinant protein and specific substrates (fluorescence mostly, some colorimetric and radioactive) and inhibitors, followed by a biochemical separation of substrate and product. All assays for the biochemical HTS were initially run in duplicate at a single concentration (10 uM for CYP450 assays and 25 uM for all others). Assay-chemical combinations meeting a pre-defined threshold (e.g., 30% inhibition and other criteria defined below) were then run in singleton concentration-response format with maximum concentration of 20 uM for CYPs and 50 uM for all others. Each assay was run with positive and negative controls, and concurrent controls on every plate. The follow-up (secondary) screen tested active chemical-pairs in concentration series, as well as a few additional assays not tested in the primary screen, some selected negative inactives, and several cases re-run in the concentration series for confirmatory purposes.
As for `COC(=O)c1ccccc1S(=O)(=O)NC(=O)N(C)c1nc(C)nc(OC)n1`, the compound was called inactive. As to `S=C1NCCN1`, the outcome was inactive. Take `CCCCC(CC)COC(=O)c1ccccc1C(=O)OCC(CC)CCCC` (stereo not given): the compound was called inactive. As to `CCOP(=S)(OCC)Oc1ccc2c(C)c(Cl)c(=O)oc2c1`, the outcome was inactive. As to `COCC(C)N(C(=O)CCl)c1c(C)csc1C` (stereo not given), the compound was classed as inactive.

Values taken from PubChem BioAssay AID2283193 (EPA ToxCast).
